# Only some compounds are listed: those with a hit (about 3.5% of all), similar ones and a draw of the others.
# MITF inh: MITF inhibitors, primary screen, biochemical, AlphaScreen, human | AID 1259374, 2018 | inhibition, % at 2.6 µM | AlphaScreen MITF homodimerization, bead proximity signal | Microphthalmia-associated transcription factor (Homo sapiens), O75030 | 650,000 compounds, 0.91% hits; in the data active = inhibition above about 50%;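 also: 0% = vehicle wells with protein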
# FBW7 activator: FBW7 E3 ligase activators, primary screen, biochemical, AlphaScreen, human. AlphaScreen FBW7–phospho-cyclin E peptide binding, activator screen. normalized activity (activation), % at 26.1 µM. 650,000 compounds, 0.13% hits. AID 1259310, 2017; in the data active = normalized activity above about 1.9%;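 also: purified mutant Fbw7 with reduced substrate affinity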
# GPR151 ag: activators of human GPR151, primary screen, cell-based, PathHunter beta-arrestin, luminescence; G-protein coupled receptor 151 (Homo sapiens), Q8TDV0; PathHunter beta-arrestin GPR151 cells; activation, % at 11.2 µM; 650,000 compounds, 1% hits; in the data active = activation above about 4.9%;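 also: 0% = median of compound wells and 100% = cells with positive control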
# Target sequence (Q8TDV0 whole entry, looked up): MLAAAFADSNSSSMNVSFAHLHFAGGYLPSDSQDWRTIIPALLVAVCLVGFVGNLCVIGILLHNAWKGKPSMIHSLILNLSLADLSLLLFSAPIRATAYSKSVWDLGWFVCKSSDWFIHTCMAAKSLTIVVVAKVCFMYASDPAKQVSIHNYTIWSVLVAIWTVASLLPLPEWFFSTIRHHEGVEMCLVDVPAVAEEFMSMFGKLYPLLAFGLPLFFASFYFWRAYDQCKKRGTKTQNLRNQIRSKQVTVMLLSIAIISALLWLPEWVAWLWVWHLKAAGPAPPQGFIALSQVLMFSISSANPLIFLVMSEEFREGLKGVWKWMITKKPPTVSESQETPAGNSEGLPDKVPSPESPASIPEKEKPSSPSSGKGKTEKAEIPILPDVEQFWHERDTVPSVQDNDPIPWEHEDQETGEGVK
# TEAD-YAP block: TEAD-YAP interaction inhibition, primary screen, TEAD-YAP interaction inhibitor project, luminescence, HEK-TIYL cells | TEAD-Gal4/YAP UAS-luciferase luminescence | inhibition, % at 9.12 µM | 640,000 compounds, 1.4% hits; in the data active = inhibition above about 32%;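 also: 0% = median of test compound wells and 100% = reference inhibitor wells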
# * marks the source's active call; other numbers are inactive results; ! = a repeat was not active.
SMILES,MITF inh,FBW7 activator,GPR151 ag,TEAD-YAP block
O=c1c(-c2ccc(Cl)cc2)c(N2CCN(c3ccccc3F)CC2)c1=O,17,0,1,42*
CCC(=O)Nc1nc(C)c(-c2csc(Nc3ccc(NC(C)=O)cc3)n2)s1,13,0,-2,44*
CC(C)Oc1ccc(C(=O)Nc2nc(-c3ccc(F)cc3F)cs2)cc1,-10,0,-1,38*
CCOc1cc(C2C(C(=O)OC)=CN(Cc3ccc(Cl)cc3)C=C2C(=O)OC)ccc1O,-2,0,-1,-4
CCOc1cc(/C=N/n2cnnc2)ccc1Oc1nc(Cl)ncc1F,2,1,0,6
O=C1CC(N2CCN(c3ccc(Cl)cc3)CC2)C(=O)N1c1ccccc1F (stereo not given),2,0,-1,8
O=C1CN(S(=O)(=O)c2ccc(Br)cc2)c2ccccc2N1,-7,0,0,-2
Cn1c2[n+](c3ncccc3c1=O)CCCCC2,3,0,0,8
Cc1ccc2nc(-c3ccc(NC(=O)c4ccc(I)cc4)cc3)oc2c1,-13,0,-2,-1
COc1cc(-c2nc(C)cnc2C)cc2c1OCCN(Cc1ccc(C)s1)C2,8,1,1,-1
COc1cccc(N2C(=O)NC(=O)/C(=C/c3ccc([N+](=O)[O-])o3)C2=O)c1,67*,0,-2,-7
Cc1cc(=O)[nH]c(N/N=C/c2ccc(O)cc2O)n1,76*,-1,1,2
CC(=O)Nc1ccc(Nc2nc(Nc3ccc(-n4ccnc4)cc3)nc3c2ncn3-c2ccccc2)cc1,10,0,2,52*
COc1ccc(NC(=O)c2cc(S(=O)(=O)N3CCN(c4ccccn4)CC3)ccc2F)cc1,7,1.9*,3,7
O=c1[nH]c(/C=C/c2ccc(F)cc2)c([N+](=O)[O-])c(=O)[nH]1,-4,0,1,0
c1cc(-c2ccc3cnc(Nc4ccc(-n5cnc(N6CCOCC6)n5)cc4)nc3c2)[nH]n1,-6,13*,0,11
O=C(Nc1ccc(S(=O)(=O)Nc2nccs2)cc1)c1ccc(Cl)c([N+](=O)[O-])c1,6,0,-1,7
O=C1NC(c2ccccc2O)C(C(=O)c2ccccc2)C(O)(C(F)(F)F)N1 (stereo not given),4,0,0,4
COc1cc(OC)cc(C(=O)NNC(=O)COc2ccccc2OC)c1,-1,0,0,-3
CC1CCN(Cc2nnnn2CC(=O)N2CCCCC2c2ccccn2)CC1 (stereo not given),8,0,0,5
Cc1cccc(N2CCN(C(=O)c3ccncc3)CC2)c1C,13,0,-2,50*
COc1ccc(-c2cc(C(=O)N/N=C\c3ccc(N(C)C)cc3)[nH]n2)cc1,11,0,-1,45*
CC(C)N(C(=O)c1ccc(-c2nc3ccccc3s2)cc1)C(C)C,-11,0,-1,54*
Cc1cccc(NS(=O)(=O)c2cc(C(=O)N3CCC(C(N)=O)CC3)ccc2Cl)c1,8,0,0,2
O=C(Cc1noc2ccccc12)Nc1cccc(-c2ccc(N3CCCC3)nn2)c1,6,0,0,48*
SMILES,MITF inh,FBW7 activator,GPR151 ag,TEAD-YAP block
CCOc1ccc(CSc2n[nH]c(C)n2)cc1,5,0,-4,88*
Cn1ncc(-c2ccnc(Nc3ccc(-n4cnc(N5CCOCC5)n4)cc3)c2)c1NC(=O)Cc1ccccc1,-2,-1,1,42*
Cc1cnc(Nc2ccncc2)nc1Nc1ccc(N2CCOCC2)cc1,-4,0,-1,40*
CCOC(=O)CN(Cc1ccc(F)cc1)S(=O)(=O)c1ccc(Br)cc1,12,0,4,5
CC1=CC(=O)OC1Cc1ccncc1 (stereo not given),-8,0,0,41*
CCCC(C)C(=O)N1CCN(c2ccc(F)cc2)CC1 (stereo not given),6,0,1,3
COc1ccc(-c2csc(Nc3ccccc3OC)n2)c(OC)c1,-5,0,-1,-3
COc1cc(C(=O)N/N=C/c2cccc(Br)c2)cc(OC)c1OC,16,0,0,60*
Oc1ccc(Br)cc1CNc1nc2ccccc2[nH]1,74*,0,0,-10
COc1cccc(C2C(C(=O)OCC3CCCO3)=C(C)NC3=C2C(=O)CC(C)(C)C3)c1OC (stereo not given),-17,0,-1,3
CC(C)CC(=O)Nc1ccnn1C1CCN(Cc2cnn(-c3ccccc3Cl)c2)CC1,0,0,0,6
O=C(c1cc([N+](=O)[O-])ccc1Cl)N1CCN(c2cccc(Cl)c2)CC1,-12,0,-1,32*
O=S(=O)(NCc1ccncc1)c1cccc(Cl)c1Cl,17,0,-1,35*
Cc1ccc(-c2nnc(Cn3c(C)nc4ccccc43)o2)cc1,-16,0,-1,58*
Clc1cccc(-c2cnc3ccc(NCCc4ccccn4)nn23)c1,-10,0,1,48*
CC(C)C[C@H]1NC(=O)[C@@H]2C[C@H](NC(=O)c3ccc(F)c(C(F)(F)F)c3)CN2C1=O,10,0,0,0
CN1CCCCC1C(=O)N/N=C/c1cc(Br)ccc1F (stereo not given),6,0,1,1
CCOc1ccccc1/C=N\Nc1cn[nH]c(=O)c1Cl,6,0,1,10
N#CC1=C(SCC(N)=O)NC(=O)CC1c1cccc(F)c1 (stereo not given),20,0,1,-4
c1csc(C(c2nnnn2C2CCCCC2)N2CCN3CCCC3C2)c1 (stereo not given),19,0,-2,62*
COc1ccc(-c2ncc(C(=O)NCCN(C(C)C)C(C)C)s2)cn1,-6,0,1,8
COCCCNC(=O)c1ccc(Br)cc1,-7,0,4,-19
CCOC(=O)Cn1cc(C(=O)OC)c2ccccc21,14,2.3*,3,-2
COc1ccc(-c2coc3cc(O)ccc3c2=O)c(O)c1O,80*,0,-1,-8
COc1ccc(C2CC(=O)C3=C(C2)NC(C)=C(C(=O)OC2CCCCC2)C3c2cccc([N+](=O)[O-])c2)cc1OC (stereo not given),11,0,-1,35*
O=C(NCCCN1CCN(c2ccccc2)CC1)c1ccccc1,6,0,3,-3

# Compound activity: PubChem, The Scripps Research Institute Molecular Screening Center
